Several values for one entry are separate records, joined by “and”; a condition that tells them apart may be missing. Identical values can stand only once. Screen size: about 5,500 compounds; about 2,000 (36%) were called active. Roughly 18% stayed inconclusive and do not appear here. No stated cut-off is given here; in the data, active means normalized growth mostly below about 0.91 (no sharp cut-off); inconclusive means no clear call, values can overlap the other calls; inactive means mostly above about 0.92. This is one part of the list.
Assay: chemical genetic growth profiling, strain panel (AID 1159580);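 further: tested at 20 µM; growth read once vehicle control cultures reached saturation at 30 °C; 1 = growth at the plate median or of vehicle wells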
Details: S. cerevisiae deletion strains, growth OD

Measured: normalized growth

COc1c(N2CCNC(C)C2)c(F)cc2c(=O)c(C(=O)O)cn(C3CC3)c12 (stereo unspecified)
active: locus YCL016C, strain dcc1, stronger effect = lower value 0.899
inactive: locus YAL013W, strain DEP1, stronger effect = lower value 0.984 | locus YAL021C, strain ccr4, stronger effect = lower value 0.972 | locus YAL026C, strain drs2, stronger effect = lower value 0.955 | locus YAL030W, strain snc1, stronger effect = lower value 0.985 | locus YBL061C, strain skt5, stronger effect = lower value 0.992 | locus YBR009C, strain hhf1, stronger effect = lower value 0.968 | locus YBR021W, strain FUR4, stronger effect = lower value 0.951 | locus YBR023C, strain chs3, stronger effect = lower value 0.982 | locus YBR171W, strain sec66, stronger effect = lower value 0.985 | locus YBR229C, strain ROT2, stronger effect = lower value 1.01 | locus YBR231C, strain swc5, stronger effect = lower value 0.985 | locus YBR279W, strain paf1, stronger effect = lower value 0.986 | locus YCL011C, strain gbp2, stronger effect = lower value 0.966 | locus YCL029C, strain bik1, stronger effect = lower value 1.01 | locus YCL061C, strain MRC1, stronger effect = lower value 0.957 | locus YCL069W, strain vba3, stronger effect = lower value 0.994 | locus YCR088W, strain abp1, stronger effect = lower value 0.973 | locus YDL005C, strain med2, stronger effect = lower value 0.998 | locus YDL035C, strain GPR1, stronger effect = lower value 1 | locus YDL040C, strain nat1, stronger effect = lower value 0.984 | locus YDL074C, strain BRE1, stronger effect = lower value 0.965 | locus YDL101C, strain DUN1, stronger effect = lower value 1.01 | locus YDL134C, strain PPH21, stronger effect = lower value 1.02 | locus YDL185W, strain tfp1, stronger effect = lower value 1.01 | locus YDL192W, strain arf1, stronger effect = lower value 1.02 | locus YDR001C, strain nth1, stronger effect = lower value 0.976 | locus YDR069C, strain doa4, stronger effect = lower value 0.99 | locus YDR101C, strain arx1, stronger effect = lower value 0.993 | locus YDR137W, strain rgp1, stronger effect = lower value 0.883 | locus YDR150W, strain NUM1, stronger effect = lower value 1.02 | locus YDR159W, strain sac3, stronger effect = lower value 0.867 | locus YDR162C, strain NBP2, stronger effect = lower value 1.01 | locus YDR195W, strain ref2 1 | locus YDR297W, strain sur2, stronger effect = lower value 0.982 | locus YDR318W, strain mcm21, stronger effect = lower value 1 | locus YDR334W, strain swr1, stronger effect = lower value 0.981 | locus YDR335W, strain msn5, stronger effect = lower value 0.972 | locus YDR388W, stronger effect = lower value 0.993 | locus YDR392W, strain spt3, stronger effect = lower value 0.797 | locus YDR502C, strain sam2, stronger effect = lower value 0.996 | locus YEL003W, strain gim4, stronger effect = lower value 0.969 | locus YEL037C, strain rad23, stronger effect = lower value 0.981 | locus YEL061C, strain CIN8 (second series), stronger effect = lower value 0.979 | locus YEL061C, strain CIN8, stronger effect = lower value 1.01 | locus YER015W, strain faa2, stronger effect = lower value 0.968 | locus YER016W, strain bim1, stronger effect = lower value 0.985 | locus YER110C, stronger effect = lower value 1.01 | locus YER111C, strain swi4, stronger effect = lower value 0.997 | locus YER155C, strain BEM2 (second series), stronger effect = lower value 0.976 | locus YER155C, strain BEM2, stronger effect = lower value 1.01 | locus YER167W, strain BCK2, stronger effect = lower value 0.997 | locus YFR010W, strain ubp6, stronger effect = lower value 0.993 | locus YGL078C, strain dbp3, stronger effect = lower value 0.995 | locus YGL086W, strain mad1, stronger effect = lower value 0.997 | locus YGL167C, strain pmr1, stronger effect = lower value 1 | locus YGL173C, strain kem1, stronger effect = lower value 0.983 | locus YGL227W, strain vid30, stronger effect = lower value 0.978 | locus YGL240W, strain doc1, stronger effect = lower value 0.973 | locus YGL248W, strain PDE1, stronger effect = lower value 1.01 | locus YGL253W, strain hxk2, stronger effect = lower value 0.989 | locus YGR078C, strain PAC10, stronger effect = lower value 1.01 | locus YGR135W, strain pre9, stronger effect = lower value 0.989 | locus YGR229C, strain SMI1, stronger effect = lower value 0.886 | locus YGR252W, strain gcn5, stronger effect = lower value 0.978 | locus YHR013C, strain ard1, stronger effect = lower value 0.919 | locus YHR027C, strain rpn1, stronger effect = lower value 0.984 | locus YHR030C, strain SLT2, stronger effect = lower value 1 and 0.99 | locus YHR079C, strain IRE1 (second series), stronger effect = lower value 1 | locus YHR079C, strain IRE1, stronger effect = lower value 1.02 | locus YHR094C, strain hxt1, stronger effect = lower value 0.992 | locus YHR129C, strain ARP1, stronger effect = lower value 1 | locus YHR142W, strain chs7, stronger effect = lower value 0.954 | locus YHR200W, strain rpn10, stronger effect = lower value 0.991 | locus YIL066C, strain RNR3, stronger effect = lower value 1.02 | locus YIL073C, strain SPO22, stronger effect = lower value 0.967 | locus YIL125W, strain kgd1, stronger effect = lower value 1 | locus YIR030C, strain dcg1, stronger effect = lower value 0.997 | locus YJL092W, strain hpr5, stronger effect = lower value 0.961 | locus YJL095W, strain BCK1 (second series), stronger effect = lower value 1 | locus YJL095W, strain BCK1, stronger effect = lower value 0.936 and 1.02 | locus YJL115W, strain asf1, stronger effect = lower value 0.948 | locus YJL129C, strain trk1, stronger effect = lower value 0.96 | locus YJL134W, strain LCB3, stronger effect = lower value 1.01 | locus YJL154C, strain vps35, stronger effect = lower value 0.993 | locus YJL164C, strain tpk1, stronger effect = lower value 0.969 | locus YJL166W, strain qcr8, stronger effect = lower value 1 | locus YJL168C, strain set2, stronger effect = lower value 1 | locus YJL187C, strain SWE1 (second series), stronger effect = lower value 1.02 | locus YJR043C, strain POL32, stronger effect = lower value 0.911 | locus YJR066W, strain TOR1, stronger effect = lower value 0.94

From PubChem BioAssay AID1159580 (chemical genetic matrix, 2015)
